Results taken from the supplement of paper PMC11417369.
The full ranking holds about 25,000 sequences; the median of “ln(normalized median fluorescence intensity)” is about 9.3, and the highest 2% start at about 10. The sample holds the highest values, similar sequences and a random draw of the others, so the mix is not that of the screen.

test system: PF3D7_0420300 AP2 domain 1 (GST-tagged); test: gcPBM binding intensity (ln(normalized median fluorescence intensity)); higher = stronger DNA binding
Method in brief: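 GST-tagged P. falciparum DNA-binding domains produced in E. coli were incubated for 1 h on an Agilent 4 × 180k array of primer-extended double-stranded 36-bp intergenic genomic probes with negative controls. Binding intensity is the highest Masliner-normalised natural-log median intensity across replicate spots of either probe orientation, with bound protein detected by Alexa488 anti-GST antibody at 488 nm.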

| Sequence | gcPBM binding intensity (ln) |
| --- | --- |
| TGTAAGAAATTGAGCGCACACATACATCTGTGGGAT [CACACA_site4945] | 9.55 |
| CATTAAACCGTGGGAGCACACACACCCACCCACCCA [CACACA_site8000] | 9.87 |
| TTTATAAAAATATACACACATACAAATATGCATATA [CACACA_site712] | 9.44 |
| AACTATAAAAATTTTACACACTGTTTTTAAATAATG [CACACA_site5928] | 9.4 |
| GTGCATATCTGATATACACACAATAAAATAGTATGT [CACACA_site7203] | 9.33 |
| ATATAAGAAAAGCACACACACACAAAAAAAAAAAAA [CACACA_site2827] | 10.1 |
| AGAATAAAAAGGAACACACACACACCCATATATATA [CACACA_site3590] | 10.1 |
| TGTATTAATATGGTAATACACACTAATATACTTTTG [CACACA_site1610] | 9.38 |
| CACATACATATATACACACACAAAATAATAAAATAA [CACACA_site2308] | 10 |
| TATAACATAAAACACACACACATACATACACAAAAA [CACACA_site1804] | 10.1 |
| TTAAACCGTGGGAGCACACACACACCCAGACACATA [CACACA_site4337] | 9.86 |
| AAACCTACATAACATACACACGCATATATATAATTT [CACACA_site8923] | 9.69 |
| TTAATGGAAAAATAGGCACACACACCGATATACATA [CACACA_site8356] | 9.94 |
| TATTGTATGGTAGGATATGATGTTATTTGTTATAAT [CACACA_negctrl_site202] | 9.45 |
| TTTTTTATTTTTTACATATTTAGCTCATATTTATAT [GTGCAC_negctrl_site491] | 9.44 |
| AATATATAAATATATACACACAAAAACATATATATA [CACACA_site1318] | 9.8 |
| ATAATTAACAAATACACACACACACCCAGACAAAAA [CACACA_site4445] | 10.2 |
| TAATAAATAAATGACACACACACACGCAAAAAAAAA [CACACA_site7275] | 10.1 |
| AATACAATTTATAACACACACACAAGAATACCTATA [CACACA_site6705] | 10.3 |
| TATTAAACGAAACACACACACACACCCATATATAAA [CACACA_site759] | 10.2 |

| Sequence | gcPBM binding intensity (ln) |
| --- | --- |
| AGTATACATATATATACACACACACCGATATATATA [CACACA_site8357] | 10.1 |
| TATATAAACACGTACACACACATATAGGTATTTATA [CACACA_site7615] | 9.97 |
| TTACAAATAATTTGTTGTACGCTTTTTTTCTTTTTT [XGTACX_site7199] | 9.48 |
| AAAGAAAAAAAAAACACACACACACGCATTCAATAT [CACACA_site6169] | 10.1 |
| AAAATAAAATATTTCTGTACTTATAACTATTCTATA [XGTACX_site8007] | 9.14 |
| AAATGAAAGAACAGCACACATATATATTATATATAA [CACACA_site2002] | 9.63 |
| CAAAAATAAATATAAACACACAATAAATAAATAAAT [CACACA_site891] | 9.91 |
| ATATATATATATCACGCACACACGAATTTTAAATAT [CACACA_site3131] | 9.65 |
| AATATAAATAAAAACACACACACACCCATATATATA [CACACA_site2267] | 10.1 |
| TATATATAAATAAACACACACAAATATAATAAAAAA [CACACA_site3526] | 10.1 |
| AACATATAAAAATATGCACACACAGGAATACAAACA [CACACA_site8127] | 10.3 |
| TATACATAGAAACACACACACATATATATATATATA [CACACA_site2248] | 9.79 |
| TACACGCATAGACACACACACACACGCATATAAATA [CACACA_site6446] | 10.3 |
| AATTAACCGTGACACACACACATATAAATATAAATA [CACACA_site7790] | 9.86 |
| GCCAAAAGGATATGCACACACACACCCATATATATA [CACACA_site2198] | 10.2 |
| TAAAAAAAAAAAAAAACACACATATAAATATTTATA [CACACA_site6702] | 9.45 |
| TATTTTATACATATTTTACACACTAATATATACATA [CACACA_site7998] | 9.42 |
| TACCCTGATCGGCATGCATGTAAGTAACAAATATAT [TGCATGCA_site153] | 9.22 |
| AAAAAAAAAACAAATACACACGCACCCAAAAAAAAA [CACACA_site8166] | 9.81 |
| TATACGCATATATACACACACATATATATATATATA [CACACA_site3416] | 9.66 |

| Sequence | gcPBM binding intensity (ln) |
| --- | --- |
| CACACGCACAGACACACACACACACGGATATAAATA [CACACA_site6301] | 10.2 |
| AACTTGTATATATACACACACACACTATCTTTTTTT [CACACA_site8601] | 10.2 |
| AAAAAGGATAAACACACACACACACCGATATATATA [CACACA_site8206] | 10.2 |
| AAAGGAGGGAATTTTTCTAGGTGTGGAGTGCTACTC [XGTACX_negctrl_site63] | 9.44 |
| CATATATATAAATACACACACACACCCCTTATAATT [CACACA_site4064] | 10.2 |
| CACACCCACAGACACACACACACATATATAATATAT [CACACA_site594] | 10.2 |
| TAGTGATATAATTATGTGCACTTAATACAGGTCGAT | 9.42 |
| TACATATTTATATACACACACACACGGATATTTATA [CACACA_site7239] | 10.3 |
| ACCTATTTCAAACACACACACACACTAACAAACATA [CACACA_site8233] | 10.3 |
| TTGCTTATTAAATGGGGTACATTATATATATATATA [XGTACX_site2515] | 9.49 |
| ATTATGCACCAACACACACACACACTCCTAAAAAAT [CACACA_site8822] | 10.3 |
| CTAGCAAATACATACACACACACACCGATACATATA [CACACA_site9164] | 10.2 |
| CACGCGCACCAACACACACACACACCCATATATATA [CACACA_site2204] | 10.3 |
| AATATAAATAAAAACACACACACACGGATATTTATA [CACACA_site7134] | 10.3 |
| CGTTTTCTATATCATTGTACATATTCATGTGTAAAT [XGTACX_site2741] | 9.24 |
| ACAAATAAATAAAAAACACACACAAATAAATAAATA [CACACA_site8708] | 10.1 |
| AATACATACAGACACACACACACATATATATATATA [CACACA_site3558] | 10.1 |
| AAAAAAAAAAAACACACACACAAATACAAATACATA [CACACA_site415] | 10.2 |
| AAGCATACATCAAGCACACACACACCCACACCCACA [CACACA_site372] | 10.1 |
| TACATATATAAAAAAACACACACATATATATATATA [CACACA_site8315] | 9.54 |
